The values below come from article PMC11006913.

Assay [1] addresses NKX2-5 (Homo sapiens, UniProt P52952 125-210, R139K). The assay can be described thus: PBM; 200 nM protein, PBS. The settings on record: dsDNA, one strand shown.
Assay [2] has as its target NKX2-5 (Homo sapiens, UniProt P52952 125-210). The assay can be described thus: PBM; 200 nM protein, PBS. The settings on record: dsDNA, one strand shown.

Chain of NKX2-5 (Homo sapiens, UniProt P52952 125-210, R139K) (P52952 125-210 R139K): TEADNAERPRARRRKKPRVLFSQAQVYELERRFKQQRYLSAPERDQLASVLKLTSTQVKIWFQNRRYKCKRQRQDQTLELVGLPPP
Chain of NKX2-5 (Homo sapiens, UniProt P52952 125-210) (P52952 125-210): as the sequence (P52952 125-210 R139K) above, with K15R counted along it

As for CCGAGCCA, the binding signal is 9.01 upbm affinity estimate (log intensity, higher = more binding, comparable within an allelic series) with NKX2-5 [1] and 9.05 upbm affinity estimate (log intensity, higher = more binding, comparable within an allelic series) with NKX2-5 [2].

In the case of AATAGTCT, the binding signal with NKX2-5 [1] is 10.6 upbm affinity estimate (log intensity, higher = more binding, comparable within an allelic series); in the assay with NKX2-5 [2], 10.7 upbm affinity estimate (log intensity, higher = more binding, comparable within an allelic series).

Consider CGGCGAAC, for which the binding signal with NKX2-5 [1] is 8.65 upbm affinity estimate (log intensity, higher = more binding, comparable within an allelic series); with NKX2-5 [2] it was 8.62 upbm affinity estimate (log intensity, higher = more binding, comparable within an allelic series).

For the sequence ACCATGGT, the binding signal was 9.14 upbm affinity estimate (log intensity, higher = more binding, comparable within an allelic series) with NKX2-5 [1] and 9.06 upbm affinity estimate (log intensity, higher = more binding, comparable within an allelic series) with NKX2-5 [2].

With AACGCGGA, the binding signal is 8.76 upbm affinity estimate (log intensity, higher = more binding, comparable within an allelic series) with NKX2-5 [1] and 8.8 upbm affinity estimate (log intensity, higher = more binding, comparable within an allelic series) with NKX2-5 [2].

As for ACCAAACC, the binding signal is 8.82 upbm affinity estimate (log intensity, higher = more binding, comparable within an allelic series) with NKX2-5 [1] and 8.9 upbm affinity estimate (log intensity, higher = more binding, comparable within an allelic series) with NKX2-5 [2].

With ACACTCTG, the binding signal in the assay with NKX2-5 [1] is 10.6 upbm affinity estimate (log intensity, higher = more binding, comparable within an allelic series); with NKX2-5 [2], 10.5 upbm affinity estimate (log intensity, higher = more binding, comparable within an allelic series).

As to CCGCAGTC, the binding signal in the assay with NKX2-5 [1] is 8.8 upbm affinity estimate (log intensity, higher = more binding, comparable within an allelic series); in the assay with NKX2-5 [2] it was 8.72 upbm affinity estimate (log intensity, higher = more binding, comparable within an allelic series).

Consider GGCAAGCC, for which the binding signal was 8.94 upbm affinity estimate (log intensity, higher = more binding, comparable within an allelic series) with NKX2-5 [1] and 8.92 upbm affinity estimate (log intensity, higher = more binding, comparable within an allelic series) in the assay with NKX2-5 [2].

On to TCTGCAGA, for which the binding signal was 9.09 upbm affinity estimate (log intensity, higher = more binding, comparable within an allelic series) with NKX2-5 [1] and 9.04 upbm affinity estimate (log intensity, higher = more binding, comparable within an allelic series) in the assay with NKX2-5 [2].

With AACGGTGG, the binding signal is 9.06 upbm affinity estimate (log intensity, higher = more binding, comparable within an allelic series) in the assay with NKX2-5 [1] and 8.98 upbm affinity estimate (log intensity, higher = more binding, comparable within an allelic series) with NKX2-5 [2].

Regarding AGACCGCG, the binding signal in the assay with NKX2-5 [1] is 8.9 upbm affinity estimate (log intensity, higher = more binding, comparable within an allelic series); in the assay with NKX2-5 [2] it was 8.83 upbm affinity estimate (log intensity, higher = more binding, comparable within an allelic series).

For the sequence CGGCCAGC, the binding signal was 8.6 upbm affinity estimate (log intensity, higher = more binding, comparable within an allelic series) in the assay with NKX2-5 [1] and 8.71 upbm affinity estimate (log intensity, higher = more binding, comparable within an allelic series) with NKX2-5 [2].

Take CACTAAAG: the binding signal is 10.9 upbm affinity estimate (log intensity, higher = more binding, comparable within an allelic series) in the assay with NKX2-5 [1] and 10.8 upbm affinity estimate (log intensity, higher = more binding, comparable within an allelic series) in the assay with NKX2-5 [2].

As to TCACTCGA, the binding signal with NKX2-5 [1] is 10.9 upbm affinity estimate (log intensity, higher = more binding, comparable within an allelic series); with NKX2-5 [2], 10.9 upbm affinity estimate (log intensity, higher = more binding, comparable within an allelic series).

In the case of CCTCTCGA, the binding signal is 11.2 upbm affinity estimate (log intensity, higher = more binding, comparable within an allelic series) with NKX2-5 [1] and 11.3 upbm affinity estimate (log intensity, higher = more binding, comparable within an allelic series) with NKX2-5 [2].

Take CCTGGGCA: the binding signal was 8.92 upbm affinity estimate (log intensity, higher = more binding, comparable within an allelic series) in the assay with NKX2-5 [1] and 9.12 upbm affinity estimate (log intensity, higher = more binding, comparable within an allelic series) with NKX2-5 [2].

As for GCCCTCTA, the binding signal with NKX2-5 [1] was 10.4 upbm affinity estimate (log intensity, higher = more binding, comparable within an allelic series); with NKX2-5 [2] it was 10.5 upbm affinity estimate (log intensity, higher = more binding, comparable within an allelic series).

Turning to CGCGCAGC, the binding signal was 8.7 upbm affinity estimate (log intensity, higher = more binding, comparable within an allelic series) in the assay with NKX2-5 [1] and 8.72 upbm affinity estimate (log intensity, higher = more binding, comparable within an allelic series) with NKX2-5 [2].

CAGTTGGC: the binding signal is 8.87 upbm affinity estimate (log intensity, higher = more binding, comparable within an allelic series) with NKX2-5 [1] and 8.7 upbm affinity estimate (log intensity, higher = more binding, comparable within an allelic series) in the assay with NKX2-5 [2].

On to AGCACTAG, for which the binding signal was 10.6 upbm affinity estimate (log intensity, higher = more binding, comparable within an allelic series) in the assay with NKX2-5 [1] and 10.6 upbm affinity estimate (log intensity, higher = more binding, comparable within an allelic series) in the assay with NKX2-5 [2].

For CGACACTC, the binding signal with NKX2-5 [1] was 10.6 upbm affinity estimate (log intensity, higher = more binding, comparable within an allelic series); with NKX2-5 [2], 10.5 upbm affinity estimate (log intensity, higher = more binding, comparable within an allelic series).

Turning to ACCGCGGG, the binding signal in the assay with NKX2-5 [1] was 8.49 upbm affinity estimate (log intensity, higher = more binding, comparable within an allelic series); in the assay with NKX2-5 [2], 8.44 upbm affinity estimate (log intensity, higher = more binding, comparable within an allelic series).

Regarding CCCGTAGC, the binding signal in the assay with NKX2-5 [1] is 8.54 upbm affinity estimate (log intensity, higher = more binding, comparable within an allelic series); in the assay with NKX2-5 [2] it was 8.55 upbm affinity estimate (log intensity, higher = more binding, comparable within an allelic series).

Turning to CACGTCCC, the binding signal with NKX2-5 [1] is 8.94 upbm affinity estimate (log intensity, higher = more binding, comparable within an allelic series); in the assay with NKX2-5 [2], 8.96 upbm affinity estimate (log intensity, higher = more binding, comparable within an allelic series).

As to GCCGACCC, the binding signal with NKX2-5 [1] was 8.84 upbm affinity estimate (log intensity, higher = more binding, comparable within an allelic series); in the assay with NKX2-5 [2], 8.81 upbm affinity estimate (log intensity, higher = more binding, comparable within an allelic series).

With GGCTATTA, the binding signal in the assay with NKX2-5 [1] is 10.7 upbm affinity estimate (log intensity, higher = more binding, comparable within an allelic series); in the assay with NKX2-5 [2] it was 10.6 upbm affinity estimate (log intensity, higher = more binding, comparable within an allelic series).

Consider CTGATCAG, for which the binding signal with NKX2-5 [1] is 8.97 upbm affinity estimate (log intensity, higher = more binding, comparable within an allelic series); in the assay with NKX2-5 [2] it was 8.87 upbm affinity estimate (log intensity, higher = more binding, comparable within an allelic series).

In the case of ACCACTCT, the binding signal is 11.3 upbm affinity estimate (log intensity, higher = more binding, comparable within an allelic series) in the assay with NKX2-5 [1] and 11.2 upbm affinity estimate (log intensity, higher = more binding, comparable within an allelic series) with NKX2-5 [2].

Regarding ACCAGGGC, the binding signal with NKX2-5 [1] was 8.76 upbm affinity estimate (log intensity, higher = more binding, comparable within an allelic series); with NKX2-5 [2], 8.77 upbm affinity estimate (log intensity, higher = more binding, comparable within an allelic series).

With CCGGAGAC, the binding signal was 8.74 upbm affinity estimate (log intensity, higher = more binding, comparable within an allelic series) with NKX2-5 [1] and 8.76 upbm affinity estimate (log intensity, higher = more binding, comparable within an allelic series) in the assay with NKX2-5 [2].
